According to PubChem BioAssay (NCI):
The panel holds about 83,000 compounds, 20% with a hit somewhere; the sample as a whole holds those more often.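 A percent growth of 40 corresponds to 60% growth inhibition; 0 means no net growth; -100 means all cells died. Active threshold: below 10.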 Active and inactive are the calls of the source.

Experiments:
Assay in all cases: NCI-60 one-dose screen, 48 h (100 = growth as untreated, 0 = no growth, -100 = all killed)
[1] = test system: NCI-H226 lung; conditions: 10 µM unless noted
[2] = test system: NCI-H322M lung; conditions: 10 µM unless noted
[3] = test system: HOP-62 NSCLC; conditions: 10 µM unless noted
[4] = test system: NCI-H460 lung; conditions: 10 µM unless noted
[5] = test system: HOP-92 NSCLC; conditions: 10 µM
[6] = test system: NCI-H522 lung; conditions: 10 µM unless noted
[7] = test system: A549/ATCC NSCLC; conditions: 10 µM unless noted
[8] = test system: 786-0 renal; conditions: 10 µM unless noted
[9] = test system: COLO 205 colon; conditions: 10 µM unless noted
[10] = test system: DU-145 prostate; conditions: 10 µM unless noted
[11] = test system: K-562 leukemia; conditions: 10 µM unless noted
[12] = test system: MALME-3M melanoma; conditions: 10 µM unless noted
[13] = test system: MDA-MB-231 breast; conditions: 10 µM unless noted
[14] = test system: SF-268 CNS; conditions: 10 µM unless noted
[15] = test system: SF-295 CNS; conditions: 10 µM unless noted
[16] = test system: SF-539 CNS; conditions: 10 µM unless noted
[17] = test system: UACC-257 melanoma; conditions: 10 µM unless noted
[18] = test system: RXF 393 renal; conditions: 10 µM unless noted
[19] = test system: M14 melanoma; conditions: 10 µM unless noted

Measured: growth

CC(=O)N1C(=S)NC(=O)C1CC(C)C (centres undefined)
inactive: [1] 100% | [2] 97.6% | [3] 99.8% | [4] 106% | [5] 98.9% | [6] 94.9% | [7] 101% | [8] 97.6% | [9] 110% | [10] 110% | [11] 106% | [12] 102% | [13] 103% | [14] 102% | [15] 102% | [16] 102% | [17] 104%

CC(=O)c1ccc(Nc2nc(SCC(C)C)nc(-c3ccccc3)c2C#N)cc1
inactive: [1] 55.5% | [2] 94.9% | [3] 25.9% | [4] 105% | [5] 44.6% | [6] 87.3% | [7] 101% | [8] 53.9% | [9] 119% | [10] 107% | [11] 95.4% | [12] 94.9% | [13] 73.5% | [14] 72% | [15] 17% | [16] 63.9% | [17] 105% | [19] 103%
active: [18] -1.29%

Fc1ccc(-c2cc3nc(C(Cl)Cl)nc(-c4ccc(F)cc4)n3n2)cc1
active: [2] -30.3% | [3] -27.6% | [4] -52.9% | [5] -3.1% | [6] 0.105% | [7] -26.8% | [9] -70.2% | [10] -18.4% | [12] 9.81% | [13] 5.31% | [18] -58.1% | [15] 8.01% | [19] -4.2%
inactive: [1] 79.1% | [8] 51.4% | [11] 14.3% | [14] 23.2% | [16] 21.3% | [17] 20.5%

Cc1ccc(CSc2nc(-c3ccc(Cl)cc3)c(C#N)c(N3CCNCC3)n2)cc1
active: [11] 3.43%
inactive: [1] 90.2% | [2] 89% | [3] 80.3% | [4] 88.6% | [5] 15.9% | [6] 95% | [7] 81.2% | [8] 66.8% | [9] 109% | [10] 82.6% | [12] 96.3% | [13] 77.2% | [18] 67.8% | [14] 79.6% | [15] 95.4% | [16] 80.9% | [17] 99.4% | [19] 98.1%
